A selection: hits, their analogues and other compounds. The true share with any hit is near 2.2%.
HIF act – HIF pathway transcriptional activation; U2OS HRE-luciferase reporter, luminescence; normalized: DMSO 0%, desferrioxamine 100%; activation, % at 7.5 µM (by protocol); actives 0.32% (n = 300,000);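 active = mean activation of at least 10% of the iron chelator positive control signal, with at least half of replicates also reaching 10%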
Hsp70 act – switches on Hsp70 transcription; HeLa Hsp70 promoter luciferase reporter, luminescence; scaled: vehicle 0, proteasome-inhibitor control 100%; activation, % at 10 µM; actives 0.04% (n = 200,000);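 active = activation above the mean across all tested compounds plus 3 SD, cutoff set per campaign, cut at about 5.5% in these data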
GalR3 antag – human GalR3 antagonism; HEK293 GalR3-CNG cAMP membrane potential fluorescence; galR3 body fused to GalR1 C-terminus; inhibition, % at 3 µM; actives 0.44% (n = 360,000);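 active = inhibition above the screen-wide average plus 3 SD, cut at about 13% in these data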;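 note: forskolin and galanin both at EC90 stimulate the cells; cAMP rise reported by CNG channel membrane potential dye signal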
Target sequence (O60755 1-299 limits assumed): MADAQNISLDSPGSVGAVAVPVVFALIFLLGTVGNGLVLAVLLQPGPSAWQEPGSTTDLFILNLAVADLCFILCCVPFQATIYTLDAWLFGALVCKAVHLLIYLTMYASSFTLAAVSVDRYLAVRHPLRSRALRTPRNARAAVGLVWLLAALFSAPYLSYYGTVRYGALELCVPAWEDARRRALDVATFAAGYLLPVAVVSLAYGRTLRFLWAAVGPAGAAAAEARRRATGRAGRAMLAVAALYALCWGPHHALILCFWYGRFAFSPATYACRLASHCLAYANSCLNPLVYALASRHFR
GAA850 FXN act – increases GAA850 frataxin promoter reporter activity; HEK293 lucGAA850 FXN promoter luciferase reporter, 24 h; percent of 10 µM SAHA response; activation, % at 6 µM; actives 0.56% (n = 360,000);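 active = activation above the average of all compounds screened plus 3 SD, cutoff fixed separately per campaign, cut at about 7.5% in these data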
SMARCA2 act – SMARCA2 function activation, primary screen; MG213 cells, MMTV-luciferase reporter, dexamethasone, overnight; activation, % at 9.1 µM; actives 1% (n = 370,000); in the data active = activation above about 7.8%
SMARCA2 conf – SMARCA2 activation, confirmation screen; shares compounds with SMARCA2 act; AID 652260; MG213 cells, MMTV-luciferase with dexamethasone, luminescence, overnight; MG213 cells expressing E1A, Rb sequestered; DMSO wells 0%, reference activator 100%; actives 30% (n = 3,500); activation, % at 9.1 µM;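 active = activation above its plate's cutoff, the mean activation of tested wells plus 3 SD, cut at about 7.9% in these data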
VP16 Luc act – counter-screen for SMARCA2 activators: GAL4-VP16 luciferase reporter activation; activation, % at 9.1 µM; shares compounds with SMARCA2 act; actives 41% (n = 3,500); AID 686939; HEK293 GAL4-VP16 pG5luc reporter, luciferase luminescence; scaled: DMSO wells 0%, SAHA wells 100%;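 active = activation above the solvent-only control well mean plus 3 SD, averaged across control plates, cut at about 5.2% in these data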
Large screens that a line does not name were inactive (follow-up assays come after a bar, where shown); ! = not active in a repeat.

O=C(COc1ccccc1Br)NCc1ccco1	SMARCA2 act 13 | SMARCA2 conf inactive | VP16 Luc act inactive
COC(=O)c1ccc(CSc2nc3ccccc3s2)o1	SMARCA2 act 14 | SMARCA2 conf inactive | VP16 Luc act inactive
COc1ccc(C2=NOC(C(=O)Nc3c(C)n(C)n(-c4ccccc4)c3=O)C2)cc1OC (stereo not given)	none
CCOc1cc2c(cc1OCC)C(c1ccccc1)N(c1ccc(C(=O)O)cc1)C(=O)C2 (stereo not given)	SMARCA2 act 9.5 (no result: Hsp70 act) | SMARCA2 conf inactive | VP16 Luc act inactive
COc1ccc(-c2cc(-c3nnc(SCC(=O)Nc4ccc(OCc5ccccc5)cc4)n3N)[nH]n2)cc1	none (no result: HIF act, Hsp70 act, GalR3 antag, GAA850 FXN act)
COC(=O)c1ccc(CSc2nc3ccccc3c(=O)n2-c2ccc(OC)c(OC)c2)o1	none
CCOc1ccc(OCc2ccc(C(=O)N3CCCCC3)o2)cc1	none (no result: Hsp70 act)
O=C1c2cccc3c([N+](=O)[O-])ccc(c23)C(=O)N1CCc1ccccn1	none (no result: Hsp70 act)
Cc1nc2ccc(S(=O)(=O)NCC(=O)NCc3ccccc3Cl)cc2s1	none (no result: HIF act, Hsp70 act, GalR3 antag, GAA850 FXN act)
CCOc1ccccc1C=NNC(=O)c1cccc2ccccc12	none (no result: HIF act, Hsp70 act)
Cc1cc(NC(=O)CSc2nc3c(sc4ccccc43)c(=O)n2CCCN2CCOCC2)n[nH]1	SMARCA2 act 20 | SMARCA2 conf 36 | VP16 Luc act inactive
c1ccc(-c2nc3nc4ccccc4nc3n2Cc2ccco2)cc1	SMARCA2 act 8.0 | SMARCA2 conf inactive | VP16 Luc act 14
C/C(=N\NC(=O)c1ccccc1OCc1ccc(F)cc1)c1ccccn1	SMARCA2 act 17 (no result: HIF act, Hsp70 act) | SMARCA2 conf inactive | VP16 Luc act 7.6
COC(=O)C1CCCN(C(=O)C2CCN(S(=O)(=O)c3cccs3)CC2)C1 (stereo not given)	none (no result: HIF act, Hsp70 act, GalR3 antag, GAA850 FXN act)
CCN(CC)S(=O)(=O)c1ccc(C(=O)NNC(=O)c2cccs2)cc1	SMARCA2 act 11 | SMARCA2 conf inactive | VP16 Luc act inactive
C#CCN1C(=O)[C@]2(OC[C@@H]3Cc4ccccc4[C@@H]3C=C2C)c2ccccc21	none (no result: HIF act, Hsp70 act, GAA850 FXN act)
O=C(Nc1ccc2c(c1)OCCO2)C(=S)NCc1ccccc1	SMARCA2 act 9.7 | SMARCA2 conf inactive | VP16 Luc act inactive
COC(=O)C1=C(C)N(C)C(=NCc2ccc3c(c2)OCO3)NC1c1ccc(F)cc1 (stereo not given)	none (no result: HIF act, Hsp70 act, GAA850 FXN act)
CC1C/C(=N/NC(=O)c2cccc(F)c2)c2ccc(O)cc2C1 (stereo not given)	SMARCA2 act 9.2 | SMARCA2 conf inactive | VP16 Luc act inactive
CCc1ccc(C(=O)CN2C(=O)NC(C)(c3ccc(C)cc3)C2=O)cc1 (stereo not given)	SMARCA2 act 9.1 | SMARCA2 conf inactive | VP16 Luc act inactive
Cc1cccn2c(=O)c(/C=C(\C#N)C(=O)NCc3ccco3)c(N3CCOCC3)nc12	SMARCA2 act 11 (no result: Hsp70 act) | SMARCA2 conf inactive | VP16 Luc act inactive
CCOc1ccc(S(=O)(=O)N2CCC(C(=O)NCc3ccccc3CN3CCCC3)CC2)cc1	SMARCA2 act 12 (no result: HIF act, Hsp70 act) | SMARCA2 conf inactive | VP16 Luc act inactive
Cc1nccc2oc(=O)c(NC(=O)c3ccc(Cl)cc3)cc12	none
COc1cccc(CC(=O)N2CCC(n3nccc3NC(=O)C3CC3)CC2)c1	none (no result: Hsp70 act)
O=C(Cn1cnc2ccccc2c1=O)Nc1ccc2c(c1)OCCO2	SMARCA2 act 8.0 | SMARCA2 conf inactive | VP16 Luc act 12
O=C(CCc1ccccc1)N[C@H]1[C@@H](OC(=O)c2cnccn2)CCC[C@]12C(=O)N(Cc1ccccc1)c1ccccc12	none (no result: HIF act, Hsp70 act, GalR3 antag, GAA850 FXN act)
O=C1NC(=S)S/C1=C/c1ccc(N2CCOCC2)o1	none (no result: HIF act, GalR3 antag, SMARCA2 act)
CN1CCN(Cc2nc3ccccc3c(=O)n2Cc2nc(-c3ccc4ccccc4c3)cs2)CC1	SMARCA2 act 8.2! | SMARCA2 conf 21 | VP16 Luc act inactive
COc1cccc(CC(=O)Nc2nc(C)cs2)c1	SMARCA2 act 8.6 | SMARCA2 conf inactive | VP16 Luc act inactive
CCC(C(=O)NNC(=O)c1cnccn1)c1ccccc1 (stereo not given)	SMARCA2 act 8.1 | SMARCA2 conf inactive | VP16 Luc act inactive
COc1ccc(C2NC(=O)NC(C)=C2C(=O)OCc2ccccc2)cc1 (stereo not given)	SMARCA2 act 14 (no result: Hsp70 act) | SMARCA2 conf inactive | VP16 Luc act inactive
CCCCCC(=O)NNC(=S)NC(=O)c1ccccc1[N+](=O)[O-]	none
COc1ccc(-n2c(COc3ccc(C)cc3)nnc2SCC(=O)c2ccc(-c3ccccc3)cc2)cc1	none (no result: HIF act, Hsp70 act, GalR3 antag, GAA850 FXN act)
CCS(=O)(=O)CCSc1nc2ccccc2s1	none
COC(=O)[C@]1(Cc2ccccc2)N[C@H](CN(C)C(=O)Nc2ccc(F)cc2)[C@@H]2C(=O)N(Cc3ccccc3)C(=O)[C@@H]21	none (no result: HIF act, Hsp70 act)
O=C(N/N=C/c1ccccn1)c1ccc(NC(=O)c2cccc([N+](=O)[O-])c2)cc1	none
COc1ccccc1CNC(=O)c1ccccc1NC(=O)C1=C(C)OCCS1	SMARCA2 act 8.1 (no result: Hsp70 act) | SMARCA2 conf inactive | VP16 Luc act inactive
CN1CCN(C(=S)NC(=O)/C=C/c2ccccc2)CC1	SMARCA2 act 8.3 | SMARCA2 conf inactive | VP16 Luc act inactive
NC(=O)c1ccc(-c2ncc(-c3ccccc3)o2)cc1	SMARCA2 act 18 | SMARCA2 conf 17 | VP16 Luc act 11
Cc1ccc(CN2CCCCC(NC(=O)Cc3cccs3)C2=O)cc1 (stereo not given)	none (no result: HIF act, Hsp70 act, GalR3 antag, GAA850 FXN act)
COc1cc(/C=N/Nc2ccccc2)ccc1OC(=O)c1cccs1	SMARCA2 act 9.7 (no result: HIF act, GAA850 FXN act) | SMARCA2 conf inactive | VP16 Luc act inactive
CN(Cc1ccco1)C(=O)CCc1nc2sc3c(c2c(=O)[nH]1)CCCC3	SMARCA2 act 8.2 (no result: Hsp70 act) | SMARCA2 conf inactive | VP16 Luc act inactive
Cc1c(NC(=O)C2CC(c3c(F)cccc3Cl)=NO2)c(=O)n(-c2ccccc2)n1C (stereo not given)	SMARCA2 act 8.4 | SMARCA2 conf inactive | VP16 Luc act inactive
Cc1ccc(C)c(C(=O)Nc2nc3ccccc3[nH]2)c1	none (no result: Hsp70 act)
N#Cc1ccc(CSc2nnc(-c3cccnc3)n2-c2ccccc2)cc1	none
O=C(NCCc1c[nH]c2ccccc12)OCc1cn(Cc2cccc(C(F)(F)F)c2)nn1	none (no result: HIF act, Hsp70 act, GalR3 antag, GAA850 FXN act)
COc1ccccc1Nc1nc(N)nc(CSC(=S)N2CCC(C)CC2)n1	none
CCC1CSC(=Nc2ccc(C)cc2)N1C(=O)CN1C(=O)NC2(CCCC2)C1=O (stereo not given)	SMARCA2 act 9.7 (no result: Hsp70 act) | SMARCA2 conf 11 | VP16 Luc act 8.2
CCN(C)c1ccc(/C=N\n2nnnc2N)cc1	SMARCA2 act 12 | SMARCA2 conf inactive | VP16 Luc act 15
CCN1CCc2c(OCC(=O)N3CCC(C)CC3)cccc2C1=O	SMARCA2 act 8.4 | SMARCA2 conf inactive | VP16 Luc act inactive
O=C1C=C(c2ccccc2)C(=O)N1Nc1ccccc1	none
